Laboratory results as given in PubChem BioAssay AID2314 (National Center for Advancing Translational Sciences (NCATS), 2010).
Values joined by “and” are separate entries in the source; they are usually repeats but may differ in a detail not shown here. Identical values can stand only once. The campaign covered roughly 300,000 compounds. About 37,000 (12%) were called active. What follows is part of a selection rich in actives, with near analogues and random picks from the rest. Values without a mark were called inactive. Cut-off read from the data, not from the text of the source: active = max response mostly above about 13% (no sharp cut-off); inactive = mostly below about 14%.

assay: Cycloheximide Counterscreen for Small Molecule Inhibitors of Shiga Toxin; settings: cell reporter, cycloheximide protein synthesis inhibition counterscreen; hits give high values; note: read at 38.3 µM for the half of the compounds with a filed dose; 0% is about no effect

Compared with COc1cccc(N(C(=O)c2snc(C(N)=O)c2N)C(C(=O)NCC2CCCO2)c2c[nH]c3ccccc23)c1 (stereo not drawn), COc1cccc(-n2cc(C(=O)O)c3ccccc3c2=O)c1 is higher in max response: -2.27% for the first, -2.23% for the second.

First: COC(=O)c1ccccc1NC(=O)C1(S(=O)(=O)c2ccc(Cl)cc2)CC1
Second: CC(=O)Nc1ccc(S(=O)(=O)N2CCN(C(=O)c3ccccc3F)CC2)cc1
The max response of the first is lower: -5.97% for the first, 6.62% for the second.

First: COc1ccc(S(=O)(=O)N(C)C)cc1NC(=O)CSc1ncccn1
Second: COc1ccc(OC)c(C(C)NC(=S)Nc2ccc(S(=O)(=O)Nc3ncccn3)cc2)c1 (stereo not drawn)
The max response of the first is higher: 8.4% for the first, -0.745% for the second.

Going from COc1ccc(NS(=O)(=O)c2ccc3oc(SCC(N)=O)nc3c2)cc1 to Cc1oc2nc(SCC(=O)Nc3ccc(S(N)(=O)=O)cc3)nc(NC(=O)c3ccccc3)c2c1C, the max response rises from -2.16% to -2.02%.

First: CCC1(C(=O)c2ccccc2)C(c2cccc([N+](=O)[O-])c2)C1(C(=O)OC)C(=O)OC (stereo not drawn)
Second: Cc1ccc(C(=O)Nc2c(C#N)c(C)c(C)n2Cc2ccccc2)cc1
The max response of the first is lower: -5.04% for the first, -2.66% for the second.

First: N#Cc1c(N2CCCCC2)nc(N)c2c(N)nc(SCC(=O)O)cc12
Second: CCOC(=O)c1c(N=CN(C)C)c(C#N)c2n1CCCC2
The max response of the first is higher: -0.559% for the first, -4.22% for the second.

Compared with Cc1ccc(S(=O)(=O)N2CCC(C(=O)NCC3CCCO3)CC2)cc1 (stereo not drawn), CC(NS(=O)(=O)c1ccc(OCC(=O)N2CCCC2)cc1)c1ccccc1 (stereo not drawn) is higher in max response: -2.91% for the first, -1.86% for the second.

Going from Cc1cc(/C=C(/C#N)C(=O)Nc2ccc(Cl)cc2)c(C)n1-c1cccnc1 to Cc1c(NC(=O)c2cccnc2)c(=O)n(-c2ccccc2)n1C, the max response falls from 1.53% to -2.61%.

First: COc1ccc(CCNS(=O)(=O)c2cn(C)nc2C)cc1
Second: Cc1nn(C)c(Oc2ccccc2)c1CCNS(=O)(=O)c1ccc(F)cc1
The max response of the first is higher: -0.628% for the first, -1.22% for the second.

Going from CC(C)=N/N=C1/NC(=O)C(Cc2ccccc2)S1 (stereo not drawn) to CNC(=S)NNC(=O)c1sccc1OCc1ccccc1, the max response rises from -3.98% to -0.196%.

Going from C=CCn1c(SCc2c(C)noc2C)nc2sc3c(c2c1=O)CCC(C)C3 (stereo not drawn) to CC1CCc2c(sc3nc4n(c(=O)c23)CCS4)C1 (stereo not drawn), the max response rises from -3.64% to 31.9%.

Going from COc1cc(C2OC(c3cc(OC)c(OC)c(OC)c3)C(C)C2C)cc(OC)c1OC (stereo not drawn) to CCC(C)n1c(-c2cc(OC)c(OC)c(OC)c2)nc2nc3ccccc3nc21 (stereo not drawn), the max response falls from 8.36% to 5.57%.

Going from CCOC(=O)c1nnn2c1nc(N1CCN(c3ccccc3)CC1)c1ccccc12 to COc1ccc(N2CCN(C(=O)CN3C(=O)COc4ccccc43)CC2)cc1, the max response falls from -4.05% to -4.68%.

Going from COc1ccc(CCNc2ncnc3c2nnn3Cc2ccccc2)cc1 to COc1cccc(N2C(=O)CN(Cc3ccccc3)C2=S)c1, the max response rises from -1.82% to -1.8%.

Compared with CN1CCN(c2ccc(CNS(=O)(=O)c3cccc(F)c3)cc2)CC1, Cc1cccc(NC(=S)NCCc2ccc(F)cc2)c1C is higher in max response: -2.69% for the first, 6.6% for the second.

Compared with COc1ccccc1Oc1nc(-c2cccnc2)nc2ccccc12, COc1ccc(Nc2nc(-c3cccnc3)nc3ccccc23)cn1 is lower in max response: 6.84% for the first, -4.67% for the second.

Compared with CC(C)(C)NC(=O)c1ccc(Cn2cc(C(F)(F)F)ccc2=O)cc1, O=C(CN(c1cc(C(F)(F)F)ccc1Cl)S(=O)(=O)c1ccccc1)NCc1cccnc1 is lower in max response: -2.26% for the first, -4.73% for the second.

Going from Cc1cccc(N(CC(=O)N2CCOCC2)S(C)(=O)=O)c1 to CCOC(=O)N1CCN(C(=S)Nc2ccc(C)cc2C)CC1, the max response falls from -1.89% to -5.54%.

Going from Cc1ccc(N2C(=O)SC(N(CC(=O)O)c3ccc(C)cc3)C2=O)cc1 (stereo not drawn) to CC1=NN(Cc2ccccc2)C(=O)/C1=C/c1ccc(N(C)C)cc1, the max response falls from 5.36% to 3.72%.

First: CCOC(=O)c1cn(CC(=O)Nc2ccc(C(C)C)cc2)nn1
Second: CCOC(=O)CSc1nnc(CNc2ccc(F)cc2)o1
The max response of the first is lower: -2.13% for the first, -0.571% for the second.

Going from CCc1ccc(NC(=O)Cn2ncn3c(cc4ccccc43)c2=O)cc1 to O=C(O)Cn1c(Cc2ccccc2)nc2ccccc21, the max response rises from -4.36% to 1.69%.

Going from COC(=O)c1ccc2c(=O)n(CCN3CCOCC3)c(SCC(=O)Nc3cccc(OC)c3)nc2c1 to CCCc1nn2c(=O)cc(CSCC(=O)Nc3cccc(C)c3)nc2s1, the max response falls from -1.03% to -2.96%.

Compared with O=C(COC(=O)c1ccco1)NCc1ccc(Cl)cc1, COC(=O)c1cc(Cl)c(NC(=O)c2ccco2)cc1OC is lower in max response: 4.34% for the first, 3.33% for the second.

Compared with O=C(c1ccccc1)N1CCC(CC2CC(c3ccc(Cl)cc3)=NO2)(C(=O)NCC2CCCCC2)CC1 (stereo not drawn), COc1ccc(C(C(=O)NC2CCCC2)N(CCCO)C(=O)Cn2nnc(-c3ccc(C)o3)n2)cc1 (stereo not drawn) is lower in max response: -1.39% for the first, -4.49% for the second.

First: COc1ccc(-c2oc3ncn(Cc4ccco4)c(=N)c3c2-c2ccc(OC)cc2)cc1
Second: COc1ccc(C2/C=C\CN(C(=O)c3ccc(C)cc3)C(Cc3ccccc3)C(=O)N2Cc2ccc(F)cc2)cc1 (stereo not drawn)
The max response of the first is lower: -1.11% for the first, 2.85% for the second.

First: COC(=O)c1cccnc1NC(=S)NC(C)C
Second: COc1ccc(C(=O)NC(=S)N2CCNC(=O)C2CC(=O)OC(C)C)cc1 (stereo not drawn)
The max response of the first is higher: 3.9% for the first, 0.131% for the second.

Compared with CCOc1ccc(C(=O)COC(=O)c2ccc(-n3cnnn3)cc2)cc1, O=C(Nc1cccc(-n2cnnn2)c1)c1cccnc1 is lower in max response: 1.17% for the first, -4.68% for the second.

Going from CC1CN(c2nc(-c3ccccc3)nnc2-c2ccccc2)CC(C)O1 (stereo not drawn) to O=C1NCC(=O)N(Cc2ccccc2)/C1=C/c1ccccc1, the max response falls from -4.84% to -7.39%.

First: CCOc1cc(/C=N/NC(=O)CN2CCCCC2)ccc1O
Second: O=C(CN1CCSCC1)N/N=C/c1ccc(Cl)cc1
The max response of the first is lower: -1.36% for the first, 11.3% for the second.

Going from Cc1ccc(/C=N/NC(=O)COc2ccccc2-c2ccccc2)cc1 to CCOc1ccc(NC(=O)COc2ccc(C(=O)NC3CCCc4ccccc43)cc2OC)cc1 (stereo not drawn), the max response falls from -1.02% to -1.56%.

Going from CC(Sc1nc2c([nH]c3ccccc32)c(=O)n1C)c1ccccc1 (stereo not drawn) to COc1ccccc1N(C)C(=O)c1cc(S(=O)(=O)N2CCc3ccccc32)cn1C, the max response rises from -7.36% to 0.704%.

Going from O=C(CN(Cc1ccc(Br)cc1)S(=O)(=O)c1ccccc1)NCc1ccncc1 to Cc1cc(F)ccc1NC(=S)NCCc1ccccc1, the max response rises from -2.43% to 5.78%.

Compared with Cc1cc(C)nc(-n2nc(C)cc2NC(=O)c2ccc(F)cc2F)n1, Cc1cc(NC(=O)c2ccco2)c(=O)n(Cc2c(F)cccc2Cl)c1 is higher in max response: -3.69% for the first, -2.05% for the second.

Going from N=c1c2c3c(sc2nc2n1CCCCC2)CCCC3 to O=C(O)CCn1c(O)c(C=C2N=c3ccccc3=N2)sc1=S, the max response falls from 15% to -1.81%.

Going from C[C@@H]1CC[C@@]2(OC1)O[C@H]1C[C@H]3[C@@H]4CC=C5C[C@@H](O)[C@H](O)C[C@]5(C)C4CC[C@]3(C)[C@H]1[C@@H]2C (stereo partly drawn) to COc1ccc(NC(=O)C(CC(C)C)NC(=O)C2CCC(C)CC2)cc1 (stereo not drawn), the max response rises from -6.07% to 6.1%.

Compared with CCNC(=S)Nc1cccc(Cl)c1C, Cc1ccc(NC(=S)NCc2ccccc2Cl)c(C)c1 is higher in max response: -2.36% for the first, 10.7% for the second.

Compared with CC#CC[N+](C)(C)CCCCCC, O=C1Nc2cc(Cl)c(Cl)cc2N(O)N1c1cc(Cl)cc(Cl)c1 is lower in max response: 0.922% for the first, -2.32% for the second.

In the case of O=C1Nc2cc(Cl)c(Cl)cc2N(O)N1c1ccccc1Cl, the max response was 4.44%.

For CN(C)S(=O)(=O)c1ccc2oc(SCC(=O)Nc3ccccc3F)nc2c1, the max response was 40% (active).
In the case of Cc1ccc(-n2c(C)cc(/C=C(\C#N)C(=O)NCC3CCCO3)c2C)cc1 (stereo not drawn), the max response was 50.5% (active).
In the case of CCCn1nnc2sc3c(c2c1=O)CCC(C)C3 (stereo not drawn), the max response was 35.5% (active).
For CCN(CC)CCC(c1cc(OC)c(OC)c(OC)c1)c1c(OC)cc(OC)c2c(-c3ccccc3)cc(=O)oc12 (stereo not drawn), the max response was -8.53% and -14.6%.
For Fc1ccc(/C=N/Nc2nc(-c3cccnc3)nc3ccccc23)cc1, the max response was 46.2% (active).
With Cc1cccc(N2C(=O)SC(N(CC(=O)O)c3cccc(C)c3)C2=O)c1 (stereo not drawn) the max response was 31.1% (active).
With CC(C)c1ccc(NC(=O)Cn2ncc3ccccc32)cc1 the max response was 29% (active).
With Cc1cccc2nc(CNc3ccc(F)cc3)cn12 the max response was 33.7% (active).
For COc1cccc(-n2c(=S)[nH]c3c(oc4ccccc43)c2=O)c1, the max response was 18.5% (active).
In the case of Cc1ccc(NC(=S)Nc2ncccc2C)c(C)c1, the max response was 42.7% (active).
For Cc1ccc(COc2ccc(/C=N/NC(=O)CN3CCCCC3)cc2)cc1, the max response was 32.7% (active).
For Cc1ccc(/C=N/NC(=O)c2sccc2OCc2ccc(F)cc2)cc1, the max response was 16.2% (active).
With CN(C)c1ccc(/C=C2\NC(=S)N(Cc3ccccc3)C2=O)cc1 the max response was 16.3% (active).
In the case of Cc1ccc(-n2nc3cc(C)c(NC(=O)c4cccnc4)cc3n2)cc1, the max response was 15.8% (active).
For Cc1ccc(-n2nc3cc(Cl)c(NC(=O)c4ccco4)cc3n2)cc1, the max response was 45% (active).
With Cc1cccc(NC(=S)NCCc2ccc(Cl)cc2)c1C the max response was 17.3% (active).
For Cc1ccc(NC(=S)NCCc2ccc(Cl)cc2)c(C)c1, the max response was 13.7% (active).
For O=C(O)c1cccc(N2C(=O)Nc3ccccc3N2O)c1, the max response was 24.6% (active).
